Measured potencies and affinities stand elsewhere.
Key:
Staphylococcus aureus = conditions: Concentration 32 ug.mL-1; ASSAY_TEST Inhibition of Bacterial Growth; detection method Absorption (OD600); MEDIA CAMHB; plate type 384well; NBS; CORNING #3640; time 18 hr
Escherichia coli = conditions: Concentration 32 ug.mL-1; ASSAY_TEST Inhibition of Bacterial Growth; detection method Absorption (OD600); MEDIA CAMHB; plate type 384well; NBS; CORNING #3640; time 18 hr

Q: For `CCOP(=O)(OCC)C(Cc1cn(Cc2cnc(C)nc2N)nn1)C(=O)O.O=C(O)C(F)(F)F` (configuration not stated), which Inhibition (Staphylococcus aureus) is on record?
A: 18.42%

Q: And the Inhibition (Escherichia coli)?
A: -15.56%

Reference: ChEMBL document CHEMBL4513139, “CO-ADD screening of University of Strathclyde (UK) compounds”
